Rows were chosen to be rich in hits. Some 2.2% of all compounds tested hit in one or more screens of this group.
LGR2 antag – inhibitors of bursicon-induced LGR2 CRE-luciferase signal, primary screen, cell-based, HEK293, CRE-luciferase reporter, bursicon stimulation; AID 720647, 2013; Drosophila bursicon receptor LGR2 (rickets); bursicon-stimulated, 4 h; inhibition, % at 9.99 µM; hit rate 0.35% among 380,000;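 active means drop in luminescence signal, shown as inhibition above about 50% in the replicate tests, limit read from the data, passing the limit was not always enough; inconclusive means probably only some replicates passing the limit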;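 further: agonist challenge used bursicon conditioned medium at about half maximal strength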
MITF TRPM1 inh – inhibitors of MITF-dependent TRPM1 promoter reporter, primary screen, cell-based, SK-MEL-5, single point, luciferase; SK-MEL-5 TRPM1 promoter luciferase, 24 h; inhibition, % at 12.5 µM; hit rate 0.83% among 330,000;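 active means mean inhibition across replicates of 60% or more, whatever share of single replicates reaches that level; inconclusive means some that reach 60%, reason not given; inactive means mean inhibition across replicates below 60%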
EWS-Fli block – EWS/Fli-driven NR0B1 reporter inhibitors, primary screen, A673 cells, NR0B1 luciferase, luminescence, MLPCN library; viability-normalised; inhibition, % at 12.6 µM; hit rate 0.67% among 350,000;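 active means mean inhibition of at least 50% after viability correction, with every replicate also passing that limit; inconclusive means mean reaches 50% but only one of two replicates passes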;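 further: firefly luciferase signal divided by Alamar Blue viability fluorescence both relative to DMSO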
Shn3 inh set2 – reduction of Shn3 3'UTR firefly luciferase signal, primary screen, Schnurri-3 inhibitor project, cell-based, Clone20 osteoblasts, set 2. inhibition, % at 12.5 µM. Clone20 osteoblast Shn3 3'UTR firefly luciferase, 24 h. hit rate 0.52% among 360,000;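 active means mean inhibition of at least 75% with every replicate also reaching 75%; inconclusive means mean inhibition at least 75% but some replicate below; inactive means mean inhibition below 75%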;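 further: 0% = median of neutral control wells and 100% = pilot-screen positive control compound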
PAX8 inh HTS – inhibitors of PAX8-driven TPO luciferase reporter, primary screen, RMG-I cells, single concentration; SteadyGlo, 24 h; inhibition, % at 12.6 µM; hit rate 1.2% among 360,000; AID 652154, 2013;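 active means mean replicate inhibition at least 60% with every replicate also reaching 60%; inconclusive means only one of the two criteria is met; inactive means mean below 60% and not all replicates reaching 60%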;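 further: luciferase light reporting Pax8 driven TPO promoter activity; plate controls were median of neutral control wells for no effect and mitoxantrone controls for full effect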
LMP1 NFkB inh – EBV LMP1-driven NF-kappaB luciferase reporter inhibitors, primary screen, cell-based, luminescence, single point | inhibition, % at 12.5 µM | AID 504558, 2011 | LMP1-induced NF-kappaB luciferase reporter cells | hit rate 0.69% among 350,000; in the data active means inhibition above about 41%; inconclusive means no clear call, values can overlap the other calls;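 further: 0% = neutral control wells and 100% = reference inhibitor control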
DNA binding – DNA binders by acridine orange displacement, dose response, counter-screen for EWS/Fli inhibitor project, biochemical, fluorescence polarization, cherry-pick | hit rate 2% among 640 | AC35, µM (highest dose often 68 µM), for inactives: at the top dose activity change, negative = DNA binding | AID 720586, 2013 | shares compounds with EWS-Fli block | salmon sperm DNA acridine orange fluorescence polarization;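 active means fitted curve reaches a 35% signal fall AC35 below twice the sample's top valid tested dose, actives reach about 48 µM in these data; inactive means the rest, including activity in the rising direction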;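 further: lower polarization ratio signals compound binding to DNA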
The depositor's hits bear a star; ? = inconclusive; / = no result given; ! = not active in a repeat.

SMILES | LGR2 antag | MITF TRPM1 inh | EWS-Fli block | Shn3 inh set2 | PAX8 inh HTS | LMP1 NFkB inh | DNA binding
COc1ccc(C#Cc2ccc3c(c2)O[C@H](CN(C)S(=O)(=O)c2ccccc2F)[C@@H](C)CN([C@@H](C)CO)S3(=O)=O)cc1 | -20.2 | / | 5.6 | / | 15.8 | / | /
O=C(O)c1ccc(N/N=C/c2ccc3c(c2)OCO3)cc1 | 101.5* | 83.4* | 85.3* | 60.1 | 88.1* | 64.8* | 8.9%
C[C@@H]1CCCCO[C@H](CN(C)Cc2ccc3c(c2)OCO3)[C@H](C)CN([C@@H](C)CO)C(=O)c2cc(NC(=O)NC3CCCCC3)ccc2O1 | 2.1 | / | 29.8 | / | 5.0 | / | /
C=CCOc1ccccc1C(=O)/C=C1/C(=O)Nc2ccccc21 | 6.7 | 7.0 | 57.8* | 64.0 | 0.3 | 5.2 | -4.5%
CC(=O)N(C)C[C@@H]1Oc2ncc(-c3cccc(F)c3)cc2C(=O)N([C@@H](C)CO)C[C@H]1C | -29.9 | / | -7.9 | / | / | / | /
CCOC(=O)COc1ccc2c(C#N)c3ccccn3c2c1 | -6.9 | -11.7 | 2.4 | -15.1 | -4.0 | 3.7 | /
Cc1ccsc1C(=O)OCC(=O)c1cc(C)n(C)c1C | 71.3* | 58.2 | 62.8* | 31.8 | 47.6 | 51.4* | -10.6%
Nc1sc(-c2ccccc2)cc1-c1n[nH]c(=S)n1C1CCCCC1 | / | 9.8 | 59.0* | 3.5 | 12.6 | 11.7 | -13.2%
CCC(C)n1c(SCC(=O)NCc2ccco2)nnc1-c1cccc(S(=O)(=O)N2CCOCC2)c1 (stereo unspecified) | 13.9 | 5.2 | / | -2.7 | / | -0.3 | /
O=C(N/N=C/c1cc(Cl)cc([N+](=O)[O-])c1O)c1ccc2c(c1)OCO2 | 13.1 | 6.5 | 4.9 | -9.6 | 14.4 | 12.6 | /
O=C(/C=C/c1cccc([N+](=O)[O-])c1)c1ccc([N+](=O)[O-])o1 | 31.9 | 98.9* | 80.9* | 97.4* | 27.3 | 13.5 | /
COc1ccc(NC(=O)Nc2ccc3c(c2)C(=O)N([C@H](C)CO)C[C@H](C)[C@H](CN(C)Cc2ccc4c(c2)OCO4)OCCCC[C@H](C)O3)cc1 | 32.9 | / | 5.7 | / | 40.6 | / | /
C[C@H](CO)N1C[C@H](C)[C@H](CN(C)Cc2ccc(C(=O)Nc3ccccc3N)cc2)Oc2ccc(NC(=O)C3CC3)cc2CC1=O | 14.2 | / | 64.3* | / | 4.6 | / | -15.6%
CCC(=O)N1CC2(C1)[C@H](c1ccc(-c3ccc(F)cc3)cc1)[C@@H](CO)N2C(=O)CC | -2.1 | / | 3.4 | / | -2.9 | / | /
C[C@H](CO)N1C[C@H](C)[C@H](CN(C)Cc2ccc(C(=O)Nc3ccccc3N)cc2)Oc2ccc(NS(=O)(=O)c3cccs3)cc2C1=O | -19.8 | / | 53.9* | / | / | / | -4.1%
Cc1ccccc1S(=O)(=O)N1[C@H](CO)[C@@H](c2ccc(C#CC3CCCC3)cc2)[C@@H]1C#N | -12.4 | / | 3.3 | / | / | / | /
C[C@@H]1CN([C@H](C)CO)S(=O)(=O)c2ccc(C#CC3CC3)cc2O[C@@H]1CN(C)Cc1cccnc1 | -0.8 | / | 4.9 | / | / | / | /
O=C(C[C@@H]1C[C@H]2c3cc(NC(=O)NC4CCCCC4)ccc3O[C@H]2[C@H](CO)O1)NCc1ccccc1 | 12.8 | / | -2.6 | / | 15.2 | / | /
C[C@@H]1CN([C@@H](C)CO)C(=O)Cc2cc(N(C)C)ccc2O[C@@H]1CN(C)Cc1ccc(C(=O)Nc2ccccc2N)cc1 | -9.6 | / | ? | / | 75.8* | / | /
COc1ccc(CC(N)c2csc(NC(=O)Nc3ccccc3Oc3ccccc3)n2)cc1 (stereo unspecified) | 1.9 | / | 25.7 | 14.5 | 3.3 | / | /
CSc1nc(O)c(/C=C2\C=Nc3ccccc32)[nH]1 | -51.9 | -3.2 | / | -63.7 | -37.9 | -5.2 | /
CC(=NNc1cc(C)c2ccccc2n1)c1ccccn1 | -11.0 | / | 64.1* | / | 94.7* | / | -2.2%
N#CC(=C1C=CC(=NO)C(Cl)=C1)c1ccccc1 | 2.8 | / | 51.3* | 19.8 | 72.9* | / | -2.2%
COc1ccccc1-c1cnc2c(c1)C(=O)N([C@@H](C)CO)C[C@H](C)[C@H](CN(C)Cc1ccc(F)cc1)O2 | 7.2 | / | 26.1 | / | 2.4 | / | /
CC(C)(C)c1ccc(/C=N/Nc2ccc(C(=O)O)cc2)cc1 | 58.1* | 89.4* | 67.4* | 50.3 | 52.6 | 32.1 | 6.8%
SMILES | LGR2 antag | MITF TRPM1 inh | EWS-Fli block | Shn3 inh set2 | PAX8 inh HTS | LMP1 NFkB inh | DNA binding
O=c1[nH]c(/C=C2\C=Nc3ccccc32)c(O)n1Cc1ccccc1F | 9.9 | 7.3 | 63.2* | 70.5 | 54.7 | -58.1 | 8.2%
C[C@H](CO)N1C[C@H](C)[C@@H](CN(C)Cc2ccc(C(F)(F)F)cc2)OCCCC[C@H](C)Oc2ccc(NS(=O)(=O)c3ccc(F)cc3)cc2C1=O | -12.9 | / | 56.0* | / | 94.2* | / | -3.8%
COc1ccccc1CNC(=O)C[C@@H]1CC[C@H]2[C@@H](COC[C@H](O)CN2C(=O)Nc2ccc(C(F)(F)F)cc2)O1 | -6.6 | / | 69.9* | / | 17.7 | / | 7.6%
COc1ccc(S(=O)(=O)N2CCCCN3[C@H](CO)[C@H](c4ccc(-c5cccnc5)cc4)[C@@H]3C2)cc1 | 58.1* | / | / | / | 5.6 | / | /
CCOc1cc(N2CCC(O)CC2)ccc1Nc1ncc2c(n1)N(C)c1ccccc1C(=O)N2C | -1.5 | / | 54.7* | / | -72.2 | / | 10.1%
COc1ccc(Cl)cc1C(Nc1cccnc1)c1ccc2cccnc2c1O (stereo unspecified) | 33.7 | 28.6 | 37.3 | 77.8 | 24.7 | 9.5 | /
O=C(c1ccc(S(=O)(=O)c2ccccc2Cl)c([N+](=O)[O-])c1)N1CCN(Cc2ccccc2)CC1 | 21.3 | 76.1* | 33.4 | 82.9 | 24.5 | 24.0 | /
COC(=O)Cc1ccc(NC(=O)c2ccccc2Cl)cc1 | -26.3 | -15.2 | 66.4* | 1.2 | -40.5 | -7.6 | -11.0%
Cc1cc(=O)[nH]c(N/N=C/c2ccco2)n1 | 5.2 | 7.1 | / | -10.6 | / | -15.3 | /
COc1cccc(-c2cccc(-c3nc(C(=O)NCC(F)(F)F)cc4c3[C@H](CCO)N([S@@](=O)C(C)(C)C)C4)c2)c1 | 6.7 | / | 54.0* | / | 44.6 | / | -8.6%
O=c1[nH]c(=O)n([C@H]2C[C@H](O)[C@@H](CO)O2)cc1C(F)(F)F | 0.2 | 12.9 | 56.6* | 29.9 | -11.7 | 45.7* | -2.5%
